Results reported in PubChem BioAssay (EPA / NIEHS).
Values joined by “and” are separate entries in the source; they are usually repeats but may differ in a detail not shown here. Identical values can stand only once. More than one record can exist for a structure, and the calls need not agree. Active and inactive are the calls of the source. How the source made its calls: active means hit-call score of the fitted dose curve at least 0.9, where 1 is the maximum; inactive means score below 0.9.

Experiments:
[1] = read-out: TIMP metallopeptidase inhibitor 2 (TIMP2), TIMP2 (gene 7077); test: BSK_KF3CT_TIMP2: BioMAP Diversity Plus: KF3CT Assay for TIMP metallopeptidase inhibitor 2 (TIMP2) Biomarker Activity (AID 2283071); conditions: primary human keratinocytes with fibroblasts; actives raise or lower the signal
Summary of the method: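 Cells: human keratinocytes co-cultured with foreskin fibroblasts. Treat with chemical, 24 h. Measure TIMP-2 by ELISA; fit curves bidirectionally vs DMSO baseline.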

[2] = read-out: Transforming growth factor beta 1 (TGFb1), TGFB1 (gene 7040); test: BSK_KF3CT_TGFb1: BioMAP Diversity Plus: KF3CT Assay for Transforming growth factor beta 1 (TGFb1) Biomarker Activity (AID 2283072); conditions: primary human keratinocytes with fibroblasts; actives raise or lower the signal
Summary of the method: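 Primary human skin cells (keratinocytes, foreskin fibroblasts) were co-cultured, exposed to test chemical and sampled at 24 h. TGF-b1 levels were measured by ELISA and fitted bidirectionally relative to DMSO.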

[3] = read-out: C-C motif chemokine 2 (Homo sapiens) (UniProt P13500); test: BSK_KF3CT_MCP1: BioMAP Diversity Plus: KF3CT Assay for Monocyte Chemoattractant Protein 1 (MCP1/CCL2) Biomarker Activity (AID 2283073); conditions: primary human keratinocytes with fibroblasts; actives raise or lower the signal
Summary of the method: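 ELISA read-out of MCP-1, 24 h post-dose, in primary human skin keratinocytes co-cultured with fibroblasts. Parallel SRB staining monitors cytotoxicity; changes fitted both directions relative to DMSO.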

[4] = read-out: Matrix Metallopeptidase 9 (MMP9), MMP9 (gene 4318); test: BSK_KF3CT_MMP9: BioMAP Diversity Plus: KF3CT Assay for Matrix Metallopeptidase 9 (MMP9) Biomarker Activity (AID 2283074); conditions: primary human keratinocytes with fibroblasts; actives raise or lower the signal
Summary of the method: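 Human keratinocyte and foreskin fibroblast co-culture exposed to chemicals for 24 h; MMP9 biomarker measured by ELISA, bidirectional fitting relative to DMSO; cytotoxicity tracked by SRB total protein staining in parallel cultures.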

[5] = read-out: urokinase plasminogen activator (uPA), PLAU (gene 5328); test: BSK_KF3CT_uPA: BioMAP Diversity Plus: KF3CT Assay for urokinase plasminogen activator (uPA) Biomarker Activity (AID 2283075); conditions: primary human keratinocytes with fibroblasts; actives raise or lower the signal
Summary of the method: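 Primary human keratinocyte/foreskin fibroblast co-culture exposed to chemical; uPA measured by ELISA at 24 h. Bidirectional fit versus DMSO, with parallel SRB total-protein staining for cytotoxicity.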

[6] = read-out: CD40, CD40 (gene 958); test: BSK_LPS_CD40: BioMAP Diversity Plus: LPS Assay for CD40 Biomarker Activity (AID 2283076); conditions: primary human HUVEC with PBMC; actives raise or lower the signal
Summary of the method: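 In the LPS system of human endothelial cells with peripheral blood mononuclear cells, CD40 levels were read by ELISA 24 h post-treatment. Signal changes in either direction were fitted against the DMSO baseline, with parallel SRB protein staining.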

[7] = read-out: E-selectin (Homo sapiens) (UniProt P16581); test: BSK_LPS_Eselectin: BioMAP Diversity Plus: LPS Assay for Eselectin Biomarker Activity (AID 2283077); conditions: primary human HUVEC with PBMC; actives raise or lower the signal
Summary of the method: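 E-selectin ELISA on LPS-stimulated endothelial cell/PBMC co-cultures, read 24 h post-treatment; gains and losses fitted against DMSO. Parallel SRB staining (0.1% SRB after 10% TCA fixation, 560 nm) flags overt cytotoxicity.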

[8] = BSK_LPS_SRB: Viability Assessment in the BioMAP Diversity Plus: LPS Assay (AID 2283079); conditions: primary human HUVEC with PBMC;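 further: total protein by sulforhodamine B absorbance as a cytotoxicity measure; measured one day after compound addition; fitted in both directions against DMSO so loss or gain of signal counts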
Summary of the method: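 SRB viability endpoint: cells fixed with 10% TCA, stained with 0.1% SRB, read at 560 nm, 24 h post-dose. HUVEC/PBMC co-culture; signal change in either direction scored relative to DMSO.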

[9] = read-out: Interleukin-1 alpha (IL1a), IL1A (gene 3552); test: BSK_LPS_IL1a: BioMAP Diversity Plus: LPS Assay for Interleukin-1 alpha (IL1a) Biomarker Activity (AID 2283080); conditions: primary human HUVEC with PBMC; actives raise or lower the signal
Summary of the method: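 Readout is IL-1a level by ELISA, 24 h post-dose, fitted as gain or loss relative to DMSO. System: LPS-activated human primary co-culture of vascular endothelium and peripheral blood mononuclear cells, with parallel SRB total-protein cytotoxicity.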

[10] = read-out: Monocyte Chemoattractant Protein-1 (MCP1), CCL2 (gene 6347); test: BSK_LPS_MCP1: BioMAP Diversity Plus: LPS Assay for Monocyte Chemoattractant Protein-1 (MCP1) Biomarker Activity (AID 2283081); conditions: primary human HUVEC with PBMC; actives raise or lower the signal
Summary of the method: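 Secreted MCP-1 read by ELISA at 24 h post-dosing in an LPS-activated co-culture of endothelial cells with peripheral blood mononuclear cells. Fits run in both directions, DMSO as baseline; parallel SRB staining tracks overt cytotoxicity.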

[11] = BSK_LPS_PGE2: BioMAP Diversity Plus: LPS Assay for Prostaglandin E2 (PGE2) Biomarker Activity (AID 2283082); conditions: primary human HUVEC with PBMC; actives raise or lower the signal;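 on AC50: secreted prostaglandin E2 measured by ELISA in LPS-stimulated co-culture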
Summary of the method: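 LPS-activated HUVEC/PBMC co-culture; cmpd dosed, 24 h; PGE2 by ELISA; bidirectional fit vs DMSO; SRB (0.1%, TCA-fixed, 560 nm) in parallel plates for overt cytotox.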

[12] = read-out: Macrophage colony-stimulating factor (MCSF), CSF1 (gene 1435); test: BSK_LPS_MCSF: BioMAP Diversity Plus: LPS Assay for Macrophage colony-stimulating factor (MCSF) Biomarker Activity (AID 2283083); conditions: primary human HUVEC with PBMC; actives raise or lower the signal
Summary of the method: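 Bidirectional fitting against DMSO was applied to M-CSF levels read by ELISA at 24 h post-dose. The system pairs human umbilical vein endothelium with peripheral blood mononuclear cells; parallel SRB staining tracked cytotoxicity.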

[13] = read-out: Tissue Factor, F3 (gene 2152); test: BSK_LPS_TissueFactor: BioMAP Diversity Plus: LPS Assay for Tissue Factor Biomarker Activity (AID 2283084); conditions: primary human HUVEC with PBMC; actives raise or lower the signal
Summary of the method: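 Compound was added to an endothelial cell/PBMC co-culture, and after 24 h tissue factor (CD142) was read by ELISA. Gain or loss of signal was fitted against a DMSO baseline, and parallel SRB staining (560 nm) tracked overt cytotoxicity.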

[14] = read-out: Tumor necrosis factor (Homo sapiens) (UniProt P01375); test: BSK_LPS_TNFa: BioMAP Diversity Plus: LPS Assay for Tumour Necrosis Factor alpha (TNFa) Biomarker Activity (AID 2283085); conditions: primary human HUVEC with PBMC; actives raise or lower the signal
Summary of the method: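 Read-out is ELISA of TNFa in primary human endothelial cell–PBMC co-cultures at 24 h after compound. Activity in either direction was fitted against DMSO.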

[15] = read-out: Vascular cell adhesion molecule 1 (VCAM1), VCAM1 (gene 7412); test: BSK_LPS_VCAM1: BioMAP Diversity Plus: LPS Assay for Vascular cell adhesion molecule 1 (VCAM1) Biomarker Activity (AID 2283086); conditions: primary human HUVEC with PBMC; actives raise or lower the signal
Summary of the method: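 HUVEC + PBMC co-culture, LPS system; compound 24 h; VCAM-1 by ELISA; bidirectional fit vs DMSO control; parallel SRB (0.1%, TCA-fixed, 560 nm) for cytotoxicity.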

[16] = read-out: CD38, CD38 (gene 952); test: BSK_SAg_CD38: BioMAP Diversity Plus: SAg Assay for CD38 Biomarker Activity (AID 2283087); conditions: primary human HUVEC with PBMC; actives raise or lower the signal
Summary of the method: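 Human HUVEC plus PBMC co-culture stimulated with superantigen; CD38 measured by ELISA 24 h after chemical dosing. Fluorescence read-out, bidirectional fit against DMSO; cytotoxicity tracked in parallel by SRB and Alamar Blue.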

[17] = read-out: CD40, CD40 (gene 958); test: BSK_SAg_CD40: BioMAP Diversity Plus: SAg Assay for CD40 Biomarker Activity (AID 2283088); conditions: primary human HUVEC with PBMC; actives raise or lower the signal
Summary of the method: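 CD40 is measured by fluorescence ELISA in an endothelial/PBMC primary human co-culture at 24 h post-dose. Fitting is bidirectional, DMSO baseline. Parallel SRB staining (560 nm) flags cytotoxicity.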

[18] = read-out: CD69, CD69 (gene 969); test: BSK_SAg_CD69: BioMAP Diversity Plus: SAg Assay for CD69 Biomarker Activity (AID 2283089); conditions: primary human HUVEC with PBMC; actives raise or lower the signal;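 on AC50: cell surface CD69 protein quantified by ELISA with fluorescence detection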
Summary of the method: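 ELISA, fluorescence read-out: CD69 on human umbilical vein endothelial cell + PBMC co-culture, 24 h post-dosing. Gain or loss of signal fitted bidirectionally against DMSO baseline.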

[19] = read-out: Monocyte Chemoattractant Protein-1 (MCP1), CCL2 (gene 6347); test: BSK_SAg_MCP1: BioMAP Diversity Plus: SAg Assay for Monocyte Chemoattractant Protein-1 (MCP1) Biomarker Activity (AID 2283090); conditions: primary human HUVEC with PBMC; actives raise or lower the signal
Summary of the method: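 MCP-1 levels in the endothelial–PBMC SAg co-culture were quantified by ELISA at 24 h post-dosing; both increases and decreases versus DMSO scored. Cytotoxicity monitored by SRB total protein in parallel cultures.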

[20] = read-out: Interleukin-8 (IL8), CXCL8 (gene 3576); test: BSK_LPS_IL8: BioMAP Diversity Plus: LPS Assay for Interleukin-8 (IL8) Biomarker Activity (AID 2283078); conditions: primary human HUVEC with PBMC; actives raise or lower the signal
Summary of the method: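 ELISA read-out of IL-8 after 24 h chemical treatment of LPS-activated endothelial/PBMC human primary co-cultures. Changes either up or down relative to DMSO; overt cytotoxicity checked by sulforhodamine B staining in parallel wells.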

Sequence of E-selectin (Homo sapiens) (P16581 whole entry, looked up): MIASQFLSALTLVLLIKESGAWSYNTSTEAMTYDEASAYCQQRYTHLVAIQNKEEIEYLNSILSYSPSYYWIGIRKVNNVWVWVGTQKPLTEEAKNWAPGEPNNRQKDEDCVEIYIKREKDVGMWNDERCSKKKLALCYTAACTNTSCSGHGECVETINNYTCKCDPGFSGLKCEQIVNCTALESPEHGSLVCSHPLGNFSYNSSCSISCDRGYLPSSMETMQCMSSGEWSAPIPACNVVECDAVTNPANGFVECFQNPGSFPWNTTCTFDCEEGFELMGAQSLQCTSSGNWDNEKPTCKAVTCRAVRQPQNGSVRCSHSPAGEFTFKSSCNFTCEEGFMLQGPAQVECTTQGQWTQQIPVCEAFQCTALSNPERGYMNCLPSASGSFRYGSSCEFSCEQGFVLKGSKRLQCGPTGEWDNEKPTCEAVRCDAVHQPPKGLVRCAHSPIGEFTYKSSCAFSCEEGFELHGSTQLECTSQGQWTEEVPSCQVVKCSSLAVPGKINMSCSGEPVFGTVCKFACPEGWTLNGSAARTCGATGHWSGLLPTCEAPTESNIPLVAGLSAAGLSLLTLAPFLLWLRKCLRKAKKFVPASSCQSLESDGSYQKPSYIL
Sequence of Tumor necrosis factor (Homo sapiens) (P01375 whole entry, looked up): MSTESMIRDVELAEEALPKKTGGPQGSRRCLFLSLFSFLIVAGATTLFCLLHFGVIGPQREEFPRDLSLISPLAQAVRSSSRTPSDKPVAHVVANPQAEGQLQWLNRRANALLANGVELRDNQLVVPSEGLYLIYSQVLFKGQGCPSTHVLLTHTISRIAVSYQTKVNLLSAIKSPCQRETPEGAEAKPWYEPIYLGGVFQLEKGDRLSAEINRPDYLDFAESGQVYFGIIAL

## CC(C)Oc1ccccc1O
[1]
  outcome: inactive
[2]
  outcome: inactive
[3]
  outcome: inactive
[4]
  outcome: inactive
[5]
  outcome: inactive
[6]
  outcome: inactive
[7]
  outcome: inactive
[8]
  outcome: inactive
[9]
  outcome: inactive
[10]
  outcome: inactive
[11]
  outcome: inactive
[12]
  outcome: inactive
[13]
  outcome: inactive
[14]
  outcome: inactive
[15]
  outcome: inactive
[16]
  outcome: inactive
[17]
  outcome: inactive
[18]
  outcome: inactive
[19]
  outcome: inactive

## CC(=O)[C@H]1CC[C@H]2[C@@H]3CC=C4C[C@@H](O)CC[C@]4(C)[C@H]3CC[C@]12C
[1]
  outcome: inactive
[3]
  outcome: inactive
[4]
  outcome: inactive
[5]
  outcome: inactive
[6]
  outcome: inactive
[7]
  outcome: inactive
[8]
  outcome: inactive
[9]
  outcome: inactive
[10]
  outcome: inactive
[11]
  AC50: 3.97 µM (active)
[12]
  outcome: inactive
[13]
  AC50: 9.59 µM (active) and 11.8 µM (active)
[14]
  outcome: inactive
[15]
  outcome: inactive
[16]
  outcome: inactive
[17]
  outcome: inactive
[18]
  outcome: inactive
[19]
  outcome: inactive

## CCCCCCCCCCCCCCCCCC(=O)OCC(CC)CCCC (stereo unspecified)
[1]
  outcome: inactive
[2]
  outcome: inactive
[3]
  outcome: inactive
[4]
  outcome: inactive
[5]
  outcome: inactive
[6]
  outcome: inactive
[7]
  outcome: inactive
[8]
  outcome: inactive
[9]
  outcome: inactive
[10]
  outcome: inactive
[11]
  outcome: inactive
[12]
  outcome: inactive
[13]
  outcome: inactive
[14]
  outcome: inactive
[15]
  outcome: inactive
[16]
  outcome: inactive
[17]
  outcome: inactive
[18]
  outcome: inactive
[19]
  outcome: inactive

## OC1OC[C@@H](O)[C@H](O)[C@H]1O (stereo partly specified)
[1]
  outcome: inactive
[3]
  outcome: inactive
[4]
  outcome: inactive
[5]
  outcome: inactive
[6]
  outcome: inactive
[7]
  outcome: inactive
[8]
  outcome: inactive
[9]
  outcome: inactive
[10]
  outcome: inactive
[11]
  outcome: inactive
[12]
  outcome: inactive
[13]
  outcome: inactive
[14]
  outcome: inactive
[15]
  outcome: inactive
[16]
  outcome: inactive
[17]
  outcome: inactive
[18]
  outcome: inactive
[19]
  outcome: inactive

## CC(=O)OCCC(C)CC(C)(C)C (stereo unspecified)
[1]
  outcome: inactive
[3]
  outcome: inactive
[4]
  outcome: inactive
[5]
  outcome: inactive
[6]
  outcome: inactive
[7]
  outcome: inactive
[20]
  outcome: inactive
[8]
  outcome: inactive
[9]
  outcome: inactive
[10]
  outcome: inactive
[11]
  outcome: inactive
[12]
  outcome: inactive
[13]
  outcome: inactive
[14]
  outcome: inactive
[15]
  outcome: inactive
[16]
  outcome: inactive
[17]
  outcome: inactive
[18]
  outcome: inactive
[19]
  outcome: inactive

## CCCCCCCCCC=O
[1]
  outcome: inactive
[2]
  outcome: inactive
[3]
  outcome: inactive
[4]
  outcome: inactive
[5]
  outcome: inactive
[6]
  outcome: inactive
[7]
  outcome: inactive
[8]
  outcome: inactive
[9]
  outcome: inactive
[10]
  outcome: inactive
[11]
  outcome: inactive
[12]
  outcome: inactive
[13]
  outcome: inactive
[14]
  outcome: inactive
[15]
  outcome: inactive
[16]
  AC50: 29.3 µM (active)
[17]
  outcome: inactive
[18]
  AC50: 29.9 µM (active)
[19]
  outcome: inactive

## C[C@H]1C[C@@H]2[C@H]([C@@H](O)C[C@@]3(C)[C@H]2CC[C@]3(O)C(=O)CO)[C@@]2(C)C=CC(=O)C=C12
[1]
  outcome: inactive
[3]
  outcome: inactive
[4]
  outcome: inactive
[5]
  outcome: inactive
[6]
  outcome: inactive
[7]
  outcome: inactive
[8]
  outcome: inactive
[9]
  outcome: inactive
[10]
  outcome: inactive
[11]
  outcome: inactive
[12]
  outcome: inactive
[13]
  AC50: 6.44 µM (active)
  outcome: inactive
[14]
  AC50: 4.93 µM (active) and 3.97 µM (active)
[15]
  outcome: inactive
[16]
  outcome: inactive
[17]
  outcome: inactive
[18]
  outcome: inactive
[19]
  outcome: inactive
